# In PubChem BioAssay:
# Activity calls are given as the source filed them.
# Key:
# [1] = test system: Plasmodium falciparum Sir2 (PF13_0152, Sir2A); experiment: pfSir2 binders on small-molecule microarrays, primary screen, biochemical, small-molecule microarray, 635 nm fluorescence (AID 1098); conditions: small-molecule microarray binding, fluorescence 635 nm; higher = more signal;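 further: score merges spot fluorescence intensity with its signal-to-noise ratio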
# [2] = small-molecule microarray binders of probe aDKK1, primary screen, biochemical, biotinylated probe, 635/667 nm fluorescence (AID 1099); conditions: higher = more signal;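 further: score merges 667nm spot fluorescence with signal to noise across triplicate slides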
# [3] = small-molecule microarray binders of probe aCHRDL2, primary screen, biochemical, biotinylated probe, 635/667 nm fluorescence (AID 1100); conditions: higher = more signal
# [4] = splicing luciferase reporter signal modulators, primary screen, spliceosome inhibition project, cell-based, HEK293, splice +/- reporter (AID 1101); conditions: luminescence, 24 h, higher = more signal, called active from +8 up or from −8 down;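 further: HEK293 cells carrying a splicing-competent luciferase reporter gene; test concentration not given here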
# [5] = target: Fibroblast growth factor 10 (Homo sapiens) (UniProt O15520); experiment: FGF10 binders on small-molecule microarrays, primary screen, biochemical, small-molecule microarray, 635 nm fluorescence (AID 1102); conditions: FGF10 binding, fluorescence 635 nm, higher = more signal
# [6] = test system: glycogen synthase kinase-3 (GSK3A per assay name; protocol says GSK3B); experiment: GSK3 binders on small-molecule microarrays, primary screen, biochemical, small-molecule microarray, 635 nm fluorescence, GSK3A (AID 1103); conditions: small-molecule microarray binding, fluorescence 635 nm; higher = more signal; further: the record names both GSK3A and GSK3B
# [7] = target: Epidermal growth factor receptor (Homo sapiens) (UniProt P00533); experiment: EGFR binders on small-molecule microarrays, primary screen, biochemical, small-molecule microarray, 635 nm fluorescence (AID 1104); conditions: EGFR binding, higher = more signal;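 further: score merges 667 nm emission intensity with spot signal to noise over triplicate slides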
# [8] = target: Follistatin-related protein 3 (Homo sapiens) (UniProt O95633); experiment: FSTL3 binders on small-molecule microarrays, primary screen, biochemical, small-molecule microarray, 635 nm fluorescence (AID 1105); conditions: FSTL3 binding, higher = more signal;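 further: score merges emission near 667 nm and signal to noise per printed spot across three slides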
# [9] = target: Dickkopf-related protein 1 (Homo sapiens) (UniProt O94907); experiment: DKK1 binders on small-molecule microarrays, primary screen, biochemical, small-molecule microarray, 635 nm fluorescence scan (AID 1106); conditions: DKK1 binding, higher = more signal;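 further: score merges emission near 667 nm with signal to noise over three replicate slides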
# [10] = test system: Inhibin beta A chain (activin A); experiment: INHBA (activin A) binders on microarrays, primary screen, biochemical, small-molecule microarray, 635 nm fluorescence scan (AID 1107); conditions: small-molecule microarray binding, higher = more signal;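 further: mouse activin A protein probed at 4.33 µg/mL on printed slides; score merges bound-protein fluorescence near 667 nm with spot signal-to-noise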
# [11] = test system: Human papillomavirus type 1a protein E7 (residues 44-93); experiment: HPV1a E7 fragment binders on microarrays, primary screen, biochemical, small-molecule microarray, residues 44-93, 635 nm fluorescence (AID 1108); conditions: small-molecule microarray binding, fluorescence 635 nm; higher = more signal;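 further: E7 fragment applied at 1 µg/mL in TBST for 1 h at 4 C; score combines spot fluorescence with its signal to noise ratio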
# [12] = modulators of HCV replicon luciferase signal, primary screen, HCV replication inhibitor project, Huh7 cells, luciferase reporter (AID 1109); conditions: 48 h, higher = more signal;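 further: huh7 hepatoma cells harbouring a luciferase neomycin HCV replicon reporter; luciferase luminescence as measure of HCV replicon replication; test concentration not given here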
# [13] = target: Left-right determination factor 2 (Homo sapiens) (UniProt O00292); experiment: LEFTY2 binders on small-molecule microarrays, primary screen, biochemical, small-molecule microarray, 635 nm fluorescence scan (AID 1110); conditions: LEFTY2 binding, higher = more signal
# [14] = target: Calmodulin-1 (Homo sapiens) (UniProt P0DP23); experiment: CALM1 binders on microarrays, EGTA buffer, profiling panel, biochemical, small-molecule microarray, Cy5-labelled CALM1 (AID 1111); conditions: Cy5-CALM1 binding fluorescence, higher = more signal;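 further: labelled calmodulin applied in Tris saline Tween buffer holding calcium plus EGTA and DTT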
# [15] = target: Calmodulin-1 (Homo sapiens) (UniProt P0DP23); experiment: calcium-bound CALM1 binders on microarrays, profiling panel, artefact control for SMM control-protein annotation, biochemical, small-molecule microarray, Cy5-labelled CALM1, plus calcium (AID 1112); conditions: Cy5-CALM1 binding fluorescence, higher = more signal;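 further: score merges spot fluorescence with signal to noise from triplicate slides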
# [16] = small-molecule microarray binders of probe aWnt5a, primary screen, biochemical, biotinylated probe, 635/667 nm fluorescence (AID 1113); conditions: higher = more signal;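 further: score merges 667 nm fluorescence intensity with signal-to-noise per printed feature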
# [17] = small-molecule microarray binders of probe aShh, primary screen, biochemical, biotinylated probe, 635/667 nm fluorescence (AID 1114); conditions: higher = more signal;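 further: probe is biotin-labelled aShh protein from a stem cell growth factor screen; measures binding of labelled protein to compounds printed on the slide; score merges feature fluorescence at 667 nm with signal-to-noise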
# [18] = small-molecule microarray binders of probe aNog, primary screen, biochemical, biotinylated probe, 635/667 nm fluorescence (AID 1115); conditions: higher = more signal;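 further: probe is biotinylated aNog protein used at 0.15 µg/mL for 1 h at 4 C; z-score combines 667 nm fluorescence of each spot with its signal to noise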
# [19] = target: Torsin-1A-interacting protein 1 (Homo sapiens) (UniProt Q5JTV8); experiment: LAP1 binders from COS7 cell lysate, primary screen, small-molecule microarray, 635/667 nm fluorescence (AID 1116); conditions: COS7-hLAP1 lysate binding, 635 nm fluorescence, higher = more signal
# [20] = target: Alpha-bungarotoxin (Bungarus multicinctus) (UniProt P60615); experiment: alpha-bungarotoxin binders on microarray, profiling panel, artefact control for SMM control protein annotation, biochemical, small-molecule microarray, Alexa647 label, 635/667 nm fluorescence (AID 1117); conditions: alpha-BTX-A647 binding fluorescence, higher = more signal
# Sequence of Alpha-bungarotoxin (Bungarus multicinctus) (P60615 whole entry, looked up): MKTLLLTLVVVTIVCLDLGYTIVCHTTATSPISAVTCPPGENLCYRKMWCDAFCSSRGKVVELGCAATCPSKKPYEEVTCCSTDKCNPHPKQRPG
# Sequence of Dickkopf-related protein 1 (Homo sapiens) (O94907 whole entry, looked up): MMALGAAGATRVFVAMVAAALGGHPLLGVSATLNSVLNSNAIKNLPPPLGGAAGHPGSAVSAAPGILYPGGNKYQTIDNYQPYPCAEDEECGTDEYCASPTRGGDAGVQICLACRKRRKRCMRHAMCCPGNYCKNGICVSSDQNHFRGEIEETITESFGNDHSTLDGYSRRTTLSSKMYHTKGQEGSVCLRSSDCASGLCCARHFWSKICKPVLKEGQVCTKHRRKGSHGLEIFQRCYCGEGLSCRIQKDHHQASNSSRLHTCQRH
# Sequence of Torsin-1A-interacting protein 1 (Homo sapiens) (Q5JTV8 whole entry, looked up): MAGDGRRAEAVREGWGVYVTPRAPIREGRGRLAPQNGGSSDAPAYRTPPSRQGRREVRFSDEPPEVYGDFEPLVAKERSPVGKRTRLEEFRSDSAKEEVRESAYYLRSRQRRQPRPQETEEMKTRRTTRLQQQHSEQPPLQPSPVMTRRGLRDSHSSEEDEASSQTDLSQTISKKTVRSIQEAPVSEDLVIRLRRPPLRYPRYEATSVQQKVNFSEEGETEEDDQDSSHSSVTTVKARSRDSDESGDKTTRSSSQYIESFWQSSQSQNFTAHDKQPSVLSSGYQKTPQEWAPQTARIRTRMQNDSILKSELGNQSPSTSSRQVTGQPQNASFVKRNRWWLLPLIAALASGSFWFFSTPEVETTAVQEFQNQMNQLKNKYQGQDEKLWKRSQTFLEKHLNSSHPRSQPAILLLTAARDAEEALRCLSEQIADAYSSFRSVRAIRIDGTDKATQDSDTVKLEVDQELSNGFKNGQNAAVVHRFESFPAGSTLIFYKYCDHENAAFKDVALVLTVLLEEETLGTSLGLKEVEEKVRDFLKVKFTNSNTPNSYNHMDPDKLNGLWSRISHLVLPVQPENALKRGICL
# Sequence of Follistatin-related protein 3 (Homo sapiens) (O95633 whole entry, looked up): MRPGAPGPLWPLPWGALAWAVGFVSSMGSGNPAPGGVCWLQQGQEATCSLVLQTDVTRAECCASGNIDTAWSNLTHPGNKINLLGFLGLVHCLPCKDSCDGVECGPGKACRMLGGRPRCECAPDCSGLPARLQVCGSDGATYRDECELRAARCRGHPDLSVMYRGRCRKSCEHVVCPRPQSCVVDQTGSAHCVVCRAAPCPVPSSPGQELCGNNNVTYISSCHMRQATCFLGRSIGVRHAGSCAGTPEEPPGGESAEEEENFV
# Sequence of Epidermal growth factor receptor (Homo sapiens) (P00533 whole entry, looked up): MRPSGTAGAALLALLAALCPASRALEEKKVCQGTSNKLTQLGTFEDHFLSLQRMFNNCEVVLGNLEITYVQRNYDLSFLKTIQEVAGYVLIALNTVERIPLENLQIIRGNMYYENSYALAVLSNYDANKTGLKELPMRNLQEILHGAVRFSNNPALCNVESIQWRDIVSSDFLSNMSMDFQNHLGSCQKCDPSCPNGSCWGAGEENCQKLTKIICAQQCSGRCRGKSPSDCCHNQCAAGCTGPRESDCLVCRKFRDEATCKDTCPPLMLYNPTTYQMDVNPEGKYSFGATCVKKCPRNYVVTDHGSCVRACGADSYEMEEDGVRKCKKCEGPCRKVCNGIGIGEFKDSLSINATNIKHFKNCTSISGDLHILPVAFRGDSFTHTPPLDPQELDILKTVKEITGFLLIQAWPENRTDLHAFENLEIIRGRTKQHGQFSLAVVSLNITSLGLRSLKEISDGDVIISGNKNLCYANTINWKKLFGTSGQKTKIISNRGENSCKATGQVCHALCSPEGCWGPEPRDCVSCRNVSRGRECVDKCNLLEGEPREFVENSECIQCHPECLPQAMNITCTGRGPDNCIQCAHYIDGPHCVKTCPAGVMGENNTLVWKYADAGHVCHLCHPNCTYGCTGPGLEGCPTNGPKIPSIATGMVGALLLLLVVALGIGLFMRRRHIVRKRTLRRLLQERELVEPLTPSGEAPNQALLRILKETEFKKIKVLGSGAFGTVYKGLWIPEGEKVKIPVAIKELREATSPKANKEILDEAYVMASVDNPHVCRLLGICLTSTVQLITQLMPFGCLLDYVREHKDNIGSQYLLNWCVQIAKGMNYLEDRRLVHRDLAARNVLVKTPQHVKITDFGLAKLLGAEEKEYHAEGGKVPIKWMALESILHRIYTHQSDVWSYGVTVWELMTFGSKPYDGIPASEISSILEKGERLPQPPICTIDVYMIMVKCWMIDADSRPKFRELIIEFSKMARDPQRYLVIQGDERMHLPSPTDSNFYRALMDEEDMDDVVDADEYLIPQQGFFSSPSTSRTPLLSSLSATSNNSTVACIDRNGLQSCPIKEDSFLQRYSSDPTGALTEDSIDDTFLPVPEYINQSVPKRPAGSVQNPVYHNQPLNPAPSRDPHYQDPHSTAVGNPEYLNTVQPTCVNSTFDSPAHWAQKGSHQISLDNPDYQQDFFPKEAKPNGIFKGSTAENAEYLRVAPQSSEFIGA
# Sequence of Left-right determination factor 2 (Homo sapiens) (O00292 whole entry, looked up): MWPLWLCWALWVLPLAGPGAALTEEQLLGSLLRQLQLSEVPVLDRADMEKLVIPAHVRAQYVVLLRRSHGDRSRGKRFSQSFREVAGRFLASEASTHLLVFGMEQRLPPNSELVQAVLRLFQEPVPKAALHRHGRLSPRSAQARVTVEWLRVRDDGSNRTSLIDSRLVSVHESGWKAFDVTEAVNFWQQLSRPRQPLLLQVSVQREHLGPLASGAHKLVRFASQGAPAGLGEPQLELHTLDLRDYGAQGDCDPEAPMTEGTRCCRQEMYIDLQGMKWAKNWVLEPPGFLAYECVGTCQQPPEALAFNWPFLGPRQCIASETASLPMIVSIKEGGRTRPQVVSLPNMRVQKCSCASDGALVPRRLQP
# Sequence of Fibroblast growth factor 10 (Homo sapiens) (O15520 whole entry, looked up): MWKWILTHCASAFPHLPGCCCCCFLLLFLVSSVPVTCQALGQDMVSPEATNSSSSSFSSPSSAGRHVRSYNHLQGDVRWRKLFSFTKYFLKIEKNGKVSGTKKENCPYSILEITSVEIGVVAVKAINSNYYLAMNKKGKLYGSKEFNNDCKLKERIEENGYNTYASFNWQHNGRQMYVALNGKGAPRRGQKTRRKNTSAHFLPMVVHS
Structure (SMILES),composite z-score [1],composite z-score [2],composite z-score [3],z-score [4],composite z-score [5],composite z-score [6],composite z-score [7],composite z-score [8],composite z-score [9],composite z-score [10],composite z-score [11],z-score [12],composite z-score [13],composite z-score [14],composite z-score [15],composite z-score [16],composite z-score [17],composite z-score [18],composite z-score [19],composite z-score [20]
CCO[C@H](c1cc(OC)cc([N+](=O)[O-])c1OC)[C@H](C)C=CCC(=O)OC,0.54,-0.295,-0.776,0.402 (inactive),0.0681,0.117,0.147,0.385,0.505,0.0666,-0.679,0.265,0.46,-0.432,-1.36,-0.248,-0.214,-0.0278,0.11,-0.0356
CO[C@H]1COC(=O)[C@@H](C)COC(=O)[C@H](C)NC(=O)CC=C[C@H]1C,0.473,-0.537,-1.73,-0.0731 (inactive),0.577,0.732,0.785,1.54,1.32,1.13,-0.328,-0.399,1.28,-0.451,-1.98,-0.178,-0.243,-0.379,-0.15,-0.354
C[C@@H](c1ccccc1)N1C(=O)[C@H]2[C@H]3[C@H](O)[C@H](O)CC(=NO[C@@H]4O[C@H](CO)[C@@H](O)[C@H](O)[C@H]4O)[C@H]3CC[C@H]2C1=O,0.249,-0.155,-0.546,0.0641 (inactive),0.559,0.783,0.425,1.03,0.44,0.0882,0.668,-0.087,0.414,-0.222,-0.461,-0.196,0.147,-0.206,0.163,0.556
COc1cccc([C@H]2Oc3ccc(OC)cc3C(=NO[C@H](C)c3cn([C@H](CO)Cc4ccccc4)nn3)[C@@H]2O)c1,-0.42,-0.561,-0.0229,0.397 (inactive),0.0546,-0.617,-0.0537,-0.0403,-0.28,0.548,-0.995,-1.74,0.323,-1.57,-0.45,-0.175,-0.229,-0.141,0.169,-0.689
